Bioassay records as filed in PubChem BioAssay.
Luc counter: blocks Kinase-Glo luciferase, a counter-screen artifact. Q27757. Kinase-Glo luciferase, ATP luminescence, 8 min. Potency, µM (highest dose often 38.3 µM), for inactives: at the highest dose activity change, negative = inhibition, most hits filed as inhibitors. actives 0.28% (n = 200,000). AID 1379; further: on the % scale 0 is the no-effect control and ±100 the full control effect; nearly all actives have a fitted effect of over 60% in size
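Compounds were added to a substrate mix at pH 7.2 (50 mM imidazole, 10 uM ATP, within the enzyme's linear range), followed by Kinase-Glo detection reagent; luminescence was measured after 8 minutes at ambient temperature.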
ELG1 genotoxic: induces genotoxicity in HEK293T cells with luciferase-tagged ELG1; HEK293T ELG1-luciferase reporter, luminescence, 16 h; Potency, µM (highest dose often 46 µM), without a hit: top-dose activity change, positive = activation, hits mostly activators; actives 1.3% (n = 330,000); further: % of control where 0% means no effect; nearly all actives have a fitted effect of over 60% in size
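After overnight (16 hr) compound treatment at 37 °C, ELG1-luciferase HEK293T cells were lysed with ONE-Glo; luminescence quantified 30 min later at room temperature.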
SMN2 splice up: increases expression of the SMN2 splice variant; AID 1458; actives 2.8% (n = 210,000); Potency, µM (series often up to 46.1 µM), without a hit: top-dose activity change, positive = activation, usual class: activators; HEK293 SMN2-luciferase splicing reporter, luminescence, 30-36 h; further: % of control where 0% means no effect; nearly all actives have a fitted effect of over 55% in size
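HEK293 cells carry an SMN2 […]–luciferase reporter in which exon 7 inclusion puts luciferase in frame. Cells were plated 10-12 h before compound addition, then incubated 30-36 h at 37C. ONE-Glo luminescence was read; sodium butyrate at 4.5 mM final served as control.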
FLuc counter: inhibits or activates purified firefly luciferase, miR-21 counter-screen | Potency, µM (doses to about 57.5 µM), without a hit: at the highest dose activity change, negative = inhibition, usual class: inhibitors | purified FLuc, Km substrates, luminescence inhibition | P08659 | actives 6.9% (n = 360,000);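 further: plate controls were vehicle for no effect and reference inhibitor for full effect; nearly all actives have a fitted effect of over 55% in size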
Target sequence (P08659 whole entry, looked up): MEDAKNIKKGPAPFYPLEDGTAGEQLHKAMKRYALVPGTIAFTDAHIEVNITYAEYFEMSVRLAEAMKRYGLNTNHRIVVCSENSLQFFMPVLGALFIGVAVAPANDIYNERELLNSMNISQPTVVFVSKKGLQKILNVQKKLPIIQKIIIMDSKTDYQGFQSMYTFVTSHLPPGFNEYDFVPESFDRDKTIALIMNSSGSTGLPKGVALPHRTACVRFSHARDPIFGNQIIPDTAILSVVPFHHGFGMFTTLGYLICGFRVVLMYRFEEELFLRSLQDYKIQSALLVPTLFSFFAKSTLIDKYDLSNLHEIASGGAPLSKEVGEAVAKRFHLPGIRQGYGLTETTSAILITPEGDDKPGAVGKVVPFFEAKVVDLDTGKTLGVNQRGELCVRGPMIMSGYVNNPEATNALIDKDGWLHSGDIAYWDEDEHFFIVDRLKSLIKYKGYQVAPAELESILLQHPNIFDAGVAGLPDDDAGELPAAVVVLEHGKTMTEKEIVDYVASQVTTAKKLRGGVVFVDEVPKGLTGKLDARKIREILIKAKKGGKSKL
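Purified P. pyralis luciferase, 10 nM final, with Km-level 10 uM D-luciferin and 10 uM ATP in 50 mM Tris acetate pH 7.5, 10 mM Mg acetate, 0.01% Tween-20, 0.05% BSA; 6-point qHTS titration about 60 µM downward; luminescence read.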
NPC1 prom act: NPC1 promoter activation | Potency, µM (top dose mostly 9.22 µM), without a hit: at the highest dose activation, most hits filed as activators | Huh7 NPC1 promoter luciferase reporter, 24 h | AID 485313 | actives 2.4% (n = 320,000); further: % of control where 0% means no effect; nearly all actives have a fitted effect of over 60% in size
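Stable NPC1-promoter luciferase Huh7 line; cpd (DMSO) 24 h, 37 °C, 5% CO2; Amplite luciferase reagent 10 min RT; luminescence readout. qHTS format.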
Rab9 promoter act: Rab9 promoter activation | Huh7 Rab9 promoter-luciferase reporter, luminescence, 24 h | Potency, µM (doses to about 9.22 µM), for the others: top-dose activation, negative = inhibition, hits mostly activators | AID 485297 | actives 2.8% (n = 320,000); further: % of control where 0% means no effect; nearly all actives have a fitted effect of over 60% in size
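Steps: seed 1500 Huh7 Rab9-luc cells per well, rest 2 h at 37 °C; add compound in DMSO; incubate 24 h; add luciferase reagent, 10 min ambient; read luminescence.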
Starred values were filed as active, the others as inactive; ? = inconclusive; · = not tested or not shown; [ ] = remark or other dose. Sampled rows, rich in hits. Any-hit rate of the full collection: about 7.5%. The call rests on the fitted dose curve; in most records, active means well fitted curve in the direction sought with a large enough effect; inconclusive means small, poorly fitted or top-dose-only effect, or another doubt; inactive means no such curve, though single readings can be large; an effect the other way counts as inactive or inconclusive. Potency means the concentration at half of the fitted maximal effect.

SMILES	Luc counter	ELG1 genotoxic	SMN2 splice up	FLuc counter	NPC1 prom act	Rab9 promoter act
CC(C)(C)C(=O)Nc1ccc(/C=C/C(=O)c2ccco2)cc1	·	18µM*	·	0.43µM*	0.35µM*	0.45µM*
Cc1cc(NC(=O)c2ccc(Br)o2)ccc1NC(=O)c1ccco1	·	?	·	?	9%	17%
O=C(CSc1nc(-c2ccccc2)ns1)N1CCOCC1	-3%	23µM*	·	?	2.5µM*	2.8µM*
CC(C)C[C@@H](CC(=O)N[C@@H](CCCN)CC(=O)N[C@@H]1CCNC[C@H]1C(=O)N[C@H](CC(=O)N[C@@H](CCC(=O)O)CC(=O)O)CC(C)C)NC(=O)[C@@H]1CCCC[C@H]1N	1%	·	1%	·	·	·
S=C(Nc1ccccn1)Nc1ccccc1Cl	0%	10%	·	-22%	6%	?
CCCCN(CC)CCCNC(=S)Nc1ccc2nc3n(c(=O)c2c1)CCCCC3	1%	2%	2%	-2%	1%	1%
Cc1cc(O)c(/C=N/Nc2ccc(F)cc2)c(=O)o1	-2%	8%	-36%	13µM*	3%	-5%
COc1ccc(/C=N/Nc2nc(Nc3ccccc3)nc(N3CCCCC3)n2)cc1OC	1%	-7%	19%	1.1µM*	?	?
CC(C)Oc1ccc(CNC(=O)c2ccc3c(c2)nc2n3CCCCC2)cc1	·	·	·	9.5µM*	·	·
CC1CCN(c2nc(-c3cccnc3)nc3scc(-c4ccccc4)c23)CC1	4%	0%	-20%	-1%	2%	0%
CCOc1ccc(N/C(C)=C\C(=O)c2ccc3c(c2)OCCO3)cc1	2%	12%	·	3.8µM*	2.5µM*	1.1µM*
CSc1nc(-c2ccc(F)cc2)cc(=O)[nH]1	-3%	4%	18%	?	-2%	-1%
N#C/C(=C\c1ccc(C#N)cc1)C(=O)c1ccccc1	·	6%	·	?	5%	-2%
O=C(O)c1ccc(N/N=C/c2ccc(-c3ccc(Br)cc3)o2)cc1	·	?	·	2.4µM*	22%	18%
O=c1cc(-c2ccc(C3CCCCC3)cc2)[nH][nH]1	-1%	17%	9%	11µM*	4%	1%
Cc1ccc(S(=O)(=O)Cc2nc(-c3ccc(C(=O)NCc4ccccc4F)cc3)oc2C)cc1	·	·	·	-11%	·	·
COC(=O)COc1ccc(S(=O)(=O)N2CCc3ccccc3C2)cc1C	3%	0%	-4%	4%	-1%	?
Clc1ccccc1/C=N/NC1=Nc2cccc3cccc1c23	0%	16µM*	5.6µM*	0.85µM*	?	4.5µM*
Oc1ccc(/C=N/Nc2ncnc3c2ncn3Cc2ccccc2)cc1O	-3%	?	-2%	9.5µM*	-6%	2%
O=c1c2sc3ccccc3c2n(Cc2cccc(F)c2)c(=O)n1Cc1ccccc1	·	·	-11%	-6%	·	·
CCn1c(=O)cc(OCC(=O)NCCCN2CCC(C)CC2)c2ccccc21	3%	16µM*	25%	0%	-1%	-2%
Cc1ccc(N=C2NC(=O)/C(=C/C=C/c3ccco3)S2)cc1	0%	9%	?	?	2%	-2%
Cc1ccccc1NC(=O)c1ccc(OCC(=O)Nc2ccccc2F)cc1	0%	-7%	-7%	4%	-1%	-1%
CCN(CC)CCCNC(=O)c1ccc(CS(=O)(=O)c2ccccc2OC)o1	·	0%	·	-1%	-2%	26%
O=C(c1cc(-c2cccc(Cl)c2)on1)N1CCCCC1	·	·	10%	21µM*	·	·
SMILES	Luc counter	ELG1 genotoxic	SMN2 splice up	FLuc counter	NPC1 prom act	Rab9 promoter act
C/C(=N\NC(=O)c1ccc(Br)cc1)c1cccc(NC(=O)c2cccnc2)c1	-3%	0%	?	12µM*	15%	21%
CCOC(=O)c1csc(NC(=O)c2ccc(OCC)cc2)n1	0%	-6%	-39%	6.7µM*	11%	?
Cc1cccc(C(=O)CC(=O)c2cc(Cl)ccc2O)c1	16%	-7%	-98%	-12%	-2%	-2%
CCOc1ccccc1C(=O)Nc1nccs1	1%	3%	-1%	-6%	1%	-1%
COc1cc(C2NC(=O)c3c(sc4c3CCN(C)C4)N2)cc(Br)c1OC(=O)c1ccc(C)cc1 (configuration not stated)	·	·	0%	-2%	·	·
CCOc1ccc(-c2nc(Cn3c(=O)cc(-c4ccccc4)c4c(C)nn(C)c43)c(C)o2)cc1OC	·	·	·	-13%	·	·
COc1ccc(NC(=S)Nc2cccnc2)c(OC)c1	1%	9%	15%	-8%	-1%	1%
N#Cc1ccc(-c2csc(N3CCC(C(N)=O)CC3)n2)cc1	·	·	·	-10%	·	·
C/C(=C\C(=O)c1ccc(C)o1)Nc1ccc(C(=O)O)cc1C	3%	11%	30%	9.5µM*	1%	-4%
O=C(Cc1nc2ccccc2[nH]1)N/N=C/c1ccccc1	·	1%	·	15µM*	5%	8%
Clc1cccc(N/N=C/c2ccc(N3CCOCC3)cc2)c1	1%	15%	?	13µM*	?	?
COc1ccc(N2CC(NC(=O)C(=O)c3c[nH]c4ccccc34)CC2=O)cc1 (configuration not stated)	·	·	·	3%	·	·
COc1cc(SC)ccc1C(=O)Nc1cccc(C)n1	-4%	?	11µM*	3.4µM*	?	2µM*
CC(C)(C)c1nc2sc3c(c2c(=O)o1)CCCC3	-5%	3%	3%	-7%	1%	2%
Cc1ccc(C(=O)COC(=O)c2cc(Cl)nc3ccccc23)cc1	-1%	2%	1%	11µM*	-1%	1%
COc1cc(CO)ccc1OCc1ccc(Cl)nc1	·	16µM*	·	12µM*	2.5µM*	3.2µM*
Cc1nc(-c2cccc(NC(=O)c3ccc(-n4cccn4)cc3)c2)cs1	·	-3%	·	6.7µM*	-1%	-7%
O=C(Nc1cc2c3c(c1)CC(=O)N3CCC2)c1ccc(Cl)cc1	·	?	·	15µM*	13%	-4%
O=C(Nc1ccc(C(=O)N2CCN(c3cccc(Cl)c3)CC2)cc1)c1nsc2ccccc12	·	·	·	4.3µM*	·	·
NS(=O)(=O)c1ccc(CCNC(=O)c2cc(-c3ccc(Br)cc3)nc3ccccc23)cc1	-2%	-9%	11%	?	-8%	-1%
COC(=O)CC1Oc2ccccc2-n2cc(-c3ccc(C)cc3)nc21 (configuration not stated)	·	·	-9%	-19%	·	·
Cc1ccc(NC(=O)Nc2ccc(Cl)c(Cl)c2)nc1	·	?	·	?	?	4.5µM*
CC1CCCCN1C(=O)COC(=O)c1ccc2ccccc2n1 (configuration not stated)	·	1%	·	8.5µM*	-8%	-4%
CN(C)c1ccc(C(=O)C(=O)c2ccccc2)cc1	·	17%	·	24µM*	18%	?
